Assay outcomes as filed in PubChem.
TRPM1 prom inh = inhibitors of MITF-dependent TRPM1 promoter reporter, primary screen, cell-based, SK-MEL-5, single point, luciferase; SK-MEL-5 TRPM1 promoter luciferase, 24 h; inhibition, % at 12.5 µM; actives 0.83% (n = 330,000);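 active = mean inhibition across replicates of 60% or more, whatever share of single replicates reaches that level; inconclusive = some that reach 60%, reason not given; inactive = mean inhibition across replicates below 60%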
Gli-Sufu antag = Gli-Sufu pathway antagonists, primary screen, luciferase luminescence, Sufu-KO-LIGHT cells, uHTS. Sufu-KO-LIGHT fibroblasts, Gli luciferase reporter luminescence. inhibition, % at 5 µM. actives 0.74% (n = 340,000). AID 588413, 2011;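 active = inhibition above about 55%, limit read from the data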;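 also: 0% = DMSO-treated cells and 100% = wells with medium but no cells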
EBV LMP1 NFkB = EBV LMP1-driven NF-kappaB luciferase reporter inhibitors, primary screen, cell-based, luminescence, single point; LMP1-induced NF-kappaB luciferase reporter cells; inhibition, % at 12.5 µM; actives 0.69% (n = 350,000); AID 504558, 2011; in the data active = inhibition above about 41%; inconclusive = no clear call, values can overlap the other calls;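 also: 0% = neutral control wells and 100% = reference inhibitor control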
Shn3 inh set2 = reduction of Shn3 3'UTR firefly luciferase signal, primary screen, Schnurri-3 inhibitor project, cell-based, Clone20 osteoblasts, set 2; Clone20 osteoblast Shn3 3'UTR firefly luciferase, 24 h; inhibition, % at 12.5 µM; actives 0.52% (n = 360,000); AID 588674, 2011;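 active = mean inhibition of at least 75% with every replicate also reaching 75%; inconclusive = mean inhibition at least 75% but some replicate below; inactive = mean inhibition below 75%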;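 also: 0% = median of neutral control wells and 100% = pilot-screen positive control compound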
Jurkat NFkB inh = inhibitors of induced NF-kB luciferase reporter, primary screen, TCR NF-kB activation inhibitor project, cell-based, luminescence, uHTS | Jurkat, PMA/ionomycin-induced NF-kB luciferase reporter | inhibition, % at 4 µM | actives 0.53% (n = 330,000) | AID 435003, 2010; in the data active = inhibition above about 50%
697 NFkB inh = inhibitors of PMA/ionomycin-induced NF-kB reporter, 697 cells, primary screen, B-cell NF-kB inhibitor project, cell-based, luminescence, uHTS; 697 B-cell NF-kB luciferase reporter, 16 h; inhibition, % at 4 µM; actives 0.33% (n = 330,000); in the data active = inhibition above about 35%
* = called active by the depositor. Sampled rows, rich in hits. Any-hit rate of the full collection: about 2.3%.

`COc1cccc(/C=C2/Sc3ccc(C(=O)NCCN4CCCCCC4)cc3NC2=O)c1` gave TRPM1 prom inh 74*, Gli-Sufu antag 7, EBV LMP1 NFkB -19, Shn3 inh set2 -12, Jurkat NFkB inh -19 and 697 NFkB inh -5.
For Cc1ccccc1NS(=O)(=O)c1ccc(C(=O)N2CCCCCCC2)cc1 the results were TRPM1 prom inh 8, Gli-Sufu antag 10, EBV LMP1 NFkB 16, Shn3 inh set2 13, Jurkat NFkB inh 13 and 697 NFkB inh -5.
For Cc1cccc2cc(C#N)c(SCC(=O)N3CC(=O)Nc4ccccc43)nc12 the results were TRPM1 prom inh 65*, Gli-Sufu antag 44, EBV LMP1 NFkB -49, Shn3 inh set2 28, Jurkat NFkB inh 48 and 697 NFkB inh -36.
`CC(C)Oc1ccc(C(CC(=O)N(C)CCC#N)c2ccc(F)cc2)cc1` (configuration not stated) gave TRPM1 prom inh 9, Gli-Sufu antag 4, EBV LMP1 NFkB -2, Shn3 inh set2 -4, Jurkat NFkB inh 9 and 697 NFkB inh 0.
C[C@H](CO)N1C[C@H](C)[C@@H](CN(C)S(=O)(=O)c2ccccc2)Oc2ccc(NC(=O)CCC(F)(F)F)cc2C1=O was read as TRPM1 prom inh -4, Gli-Sufu antag -10, EBV LMP1 NFkB -3, Shn3 inh set2 -6, Jurkat NFkB inh -13 and 697 NFkB inh 2.
`COc1cc2c(cc1OC)C(c1ccc(-c3ccccc3Cl)o1)=NCC2` gave TRPM1 prom inh 10, Gli-Sufu antag 4, EBV LMP1 NFkB 51*, Shn3 inh set2 65, Jurkat NFkB inh 26 and 697 NFkB inh -5.
Cc1ccc2oc(C(Cl)(Cl)Cl)cc(=O)c2c1 was read as TRPM1 prom inh 67*, Gli-Sufu antag 43, EBV LMP1 NFkB 3, Shn3 inh set2 42, Jurkat NFkB inh 49 and 697 NFkB inh -4.
Screening COc1ccc(-c2noc(N3CCC(C(=O)Nc4ccccc4F)CC3)n2)cc1 returned Gli-Sufu antag -9, EBV LMP1 NFkB 20, Shn3 inh set2 14, Jurkat NFkB inh 10 and 697 NFkB inh 24.
`Cc1nc(N2CCN(c3ccccn3)CC2)c2c(C)c(C(=O)Nc3ccc(Cl)cc3)sc2n1` gave TRPM1 prom inh -18, Gli-Sufu antag 10, EBV LMP1 NFkB 26, Shn3 inh set2 5, Jurkat NFkB inh 11 and 697 NFkB inh 10.
Screening CCN(C(=O)c1cccc(NC(=O)c2ccccc2)c1)C1CCCCC1 returned TRPM1 prom inh 4, Gli-Sufu antag -3, EBV LMP1 NFkB 51*, Shn3 inh set2 1, Jurkat NFkB inh 13 and 697 NFkB inh -9.
Screening COc1ccc(/C=C/CN2CCN(Cc3ccccc3)C(CCO)C2)cc1 (configuration not stated) returned TRPM1 prom inh -3, Gli-Sufu antag 34, EBV LMP1 NFkB 51*, Shn3 inh set2 2, Jurkat NFkB inh 7 and 697 NFkB inh 5.
Screening O=C(NC1CCCCC1)C1CCCN(S(=O)(=O)c2cccc3cccnc23)C1 (configuration not stated) returned TRPM1 prom inh 7, Gli-Sufu antag 4, EBV LMP1 NFkB 5, Shn3 inh set2 -10, Jurkat NFkB inh -7 and 697 NFkB inh -2.
Screening CCOc1ccccc1C1CC(=O)NC2=C1C(=O)CCC2 (configuration not stated) returned TRPM1 prom inh 8, Gli-Sufu antag 2, EBV LMP1 NFkB -3, Shn3 inh set2 -4, Jurkat NFkB inh 47 and 697 NFkB inh -22.
Screening CN(C)CC(C)(C)CNS(=O)(=O)c1ccc(OC(F)(F)F)cc1 returned TRPM1 prom inh 1, Gli-Sufu antag 8, EBV LMP1 NFkB 47*, Shn3 inh set2 35, Jurkat NFkB inh 5 and 697 NFkB inh -1.
`CCn1c2ccccc2c2cc(C3C(C#N)=C(N)Oc4n[nH]c(COC)c43)ccc21` (configuration not stated) gave TRPM1 prom inh 10, Gli-Sufu antag 12, EBV LMP1 NFkB 92*, Shn3 inh set2 1, Jurkat NFkB inh 30 and 697 NFkB inh 14.
For COc1cc2c(cc1OC)C(C)=NC1(CCCCC1)C2 the results were TRPM1 prom inh -7, Gli-Sufu antag 10, EBV LMP1 NFkB 1, Shn3 inh set2 12, Jurkat NFkB inh 6 and 697 NFkB inh 12.
`Cc1cc(C(=O)Cn2cnc3cc(F)ccc3c2=O)c(C)n1C1CC1` gave TRPM1 prom inh -71, Gli-Sufu antag -28, EBV LMP1 NFkB -21, Shn3 inh set2 93*, Jurkat NFkB inh -38 and 697 NFkB inh -102.
Cc1cc(C)nc(N/N=C/c2cc(Br)ccc2O)n1 was read as TRPM1 prom inh 10, Gli-Sufu antag 25, EBV LMP1 NFkB 8, Shn3 inh set2 89*, Jurkat NFkB inh 27 and 697 NFkB inh -18.
`O=C(c1ccco1)N1CCN(c2ncnc3c2oc2ccccc23)CC1` gave TRPM1 prom inh -46, Gli-Sufu antag 16, EBV LMP1 NFkB -14, Shn3 inh set2 -48, Jurkat NFkB inh -41 and 697 NFkB inh -86.
For CC(C)(c1ccccc1)c1ccc(OCC(O)CNC2CCN(Cc3ccccc3)CC2)cc1 (configuration not stated) the results were TRPM1 prom inh 79*, Gli-Sufu antag 24, EBV LMP1 NFkB -13, Shn3 inh set2 37, Jurkat NFkB inh 6 and 697 NFkB inh -18.
For CC(=O)Nc1ccc2nc(-c3ccccn3)[nH]c2c1 the results were TRPM1 prom inh -38, Gli-Sufu antag -48, EBV LMP1 NFkB -23, Shn3 inh set2 -61, Jurkat NFkB inh -56 and 697 NFkB inh -58.
For c1ccc(-c2ncc(CSc3nncn3-c3ccccc3)s2)cc1 the results were TRPM1 prom inh -5, Gli-Sufu antag 0, EBV LMP1 NFkB -15, Shn3 inh set2 -1, Jurkat NFkB inh 0 and 697 NFkB inh -12.
Screening CC[N+](C)(C)Cc1ccccc1Br returned TRPM1 prom inh 0, Gli-Sufu antag -17, EBV LMP1 NFkB 83*, Shn3 inh set2 3, Jurkat NFkB inh -15 and 697 NFkB inh 15.
O=C(CN(C1CCCCC1)S(=O)(=O)c1ccc(F)cc1)NCC1CCCO1 (configuration not stated) was read as TRPM1 prom inh 86*, Gli-Sufu antag -5, EBV LMP1 NFkB -132 and Shn3 inh set2 97*.
`COc1cc(C(O)C(=O)O)ccc1O` (configuration not stated) gave TRPM1 prom inh -14, Gli-Sufu antag 3, EBV LMP1 NFkB -9, Shn3 inh set2 10, Jurkat NFkB inh -2 and 697 NFkB inh 14.
For CCOc1ccccc1NC(=O)c1nc(S(=O)(=O)Cc2cccc(C)c2)ncc1Cl the results were TRPM1 prom inh 93*, Gli-Sufu antag 22, EBV LMP1 NFkB 66*, Shn3 inh set2 98*, Jurkat NFkB inh 16 and 697 NFkB inh -75.
Screening COc1ccc(-c2c(C)n([O-])c3c([n+]2=O)CCCCC3)cc1 returned TRPM1 prom inh 4, Gli-Sufu antag -1, EBV LMP1 NFkB 5, Shn3 inh set2 -21, Jurkat NFkB inh -16 and 697 NFkB inh -12.
CC(C)Cc1nnc(NC(=O)CC(=O)Nc2ccccc2C(=O)O)s1 was read as TRPM1 prom inh -2, Gli-Sufu antag -2, EBV LMP1 NFkB 6, Shn3 inh set2 16, Jurkat NFkB inh 8 and 697 NFkB inh 18.
Cc1cc(NC2CCCC2)n2nc(C)c(-c3ccccc3)c2n1 was read as TRPM1 prom inh -91, Gli-Sufu antag -6, EBV LMP1 NFkB -23, Shn3 inh set2 -17, Jurkat NFkB inh -33 and 697 NFkB inh -49.
